Only some compounds are listed: those with a hit (about 2.1% of all), similar ones and a draw of the others.
TDP43 rescue: TDP-43 toxicity inhibition in yeast. 410,000 compounds, 1.8% hits. Potency, µM (titrated, usually from 46.1 µM), hits mostly activators. AID 652104. TDP-43 expressing yeast growth rescue, BacTiter-Glo, 24 h; further: nearly all actives have a fitted effect of over 50% in size
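Luminescence from BacTiter-Glo reports growth of TDP-43-expressing yeast after 24 hr at 30 deg C with compound. Cells were raffinose-pregrown to mid-log, then seeded in galactose medium at OD600=0.02.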
FUS yeast rescue: FUS proteinopathy suppression in yeast; S. cerevisiae FUS-expressing, growth rescue, OD600, 24 h; Potency, µM (doses to about 76.6 µM), most hits filed as activators; AID 1347120; 390,000 compounds, 0.24% hits; further: nearly all actives have a fitted effect of over 55% in size
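Restored growth of FUS-toxic S. cerevisiae, read as 600 nm absorbance after 24 h at 30C in galactose medium (starting OD 0.005). Controls CP55940 and DMSO.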
Abeta yeast res: restores growth of yeast expressing A-beta42 peptide. yeast expressing A-beta42, growth rescue, OD600, 48 h; response scale: 0% DMSO, 100% iron-clioquinol control. Potency, µM (highest dose often 46.1 µM), hits mostly activators. 410,000 compounds, 0.063% hits. AID 1347071; further: nearly all actives have a fitted effect of over 55% in size
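Yeast growth medium received pinned compounds, then yeast cells expressing toxic A-beta were added; plates incubated at 30 C for 48 hr. Growth read as absorbance at 600 nm, normalized to DMSO and equimolar FeCl3 plus clioquinol controls.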
aSyn rescue: rescues yeast growth from alpha-synuclein toxicity; Yeast expressing alpha-synuclein, growth rescue, BacTiter-Glo, 24 h; 370,000 compounds, 0.14% hits; Potency, µM (doses to about 46.1 µM), most hits filed as activators; further: nearly all actives have a fitted effect of over 65% in size
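Rescue of yeast growth: cells expressing toxic alpha-synuclein, induced in galactose at OD600 0.02, incubated with compound 24 h at 30 C. ATP luminescence quantified growth; inhibitors of toxicity appear as activators.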
Numbers stand for hits; n = inactive; u = inconclusive; x = no result given; [ ] = another dose, or the depositor's remark. The call rests on the fitted dose curve; in most records, active means well fitted curve in the direction sought with a large enough effect; inconclusive means small, poorly fitted or top-dose-only effect, or another doubt; inactive means no such curve, though single readings can be large; an effect the other way counts as inactive or inconclusive.

SMILES	TDP43 rescue	FUS yeast rescue	Abeta yeast res	aSyn rescue
Fc1ccccc1-n1ncc2c1ncn1nc(Cc3ccccc3)nc21	10µM	n	n	x
CCCc1ccc(OCC(O)CN2CCCC2)cc1 (configuration not stated)	n	n	n	n
COc1ccc(C)cc1NC(=O)CSc1nnc(-c2ccco2)n1N	n	n	n	n
Cc1ccc(S(=O)(=O)NCCC(=O)Nc2ccc(C)cc2C(=O)c2ccccc2)cc1	22.4µM	n	n	n
CCCCCCSc1nsc(NC(=O)CC(C)C)n1	n[0.397 µM]	n	n	n
NNc1nc2ccc(F)cc2s1	n	x	n	n
CC(=O)C1CCC2C(CCC3=CC(=O)CCC32)C1 (configuration not stated)	n	n	n	n
COc1ccc(OCC(=O)N2CCN(c3nnc(-c4ccc(C)cc4)c4ccccc34)CC2)cc1	22µM	n	n	n
O=C1Cc2ccccc2C(=O)N1Cc1cccc(Cl)c1	13µM	n	n	n
Cc1ccc2ccc(C(Nc3ccccc3)c3ccc(C(C)C)cc3)c(O)c2n1 (configuration not stated)	u	n	u	11.2µM
COc1ccc(CCNC(=O)c2ccc(CS(=O)(=O)c3ccc(Cl)cc3)o2)cc1OC	n	n	n	n
O=C1C=C(c2cccc(CO)c2)C[C@@H](c2ccc3c(c2)OCO3)C1	20µM	n	n	n
CCC(=O)Nc1ccc(NC(=O)CSc2nnnn2-c2ccc3c(c2)OCCO3)cc1	n	n	n	n
Cc1ccc(-n2ncc(C(=O)Nc3ccc4c(c3)OCO4)c2C2CCN(C(=O)OC(C)(C)C)CC2)cc1	n	28µM	n	x
Cc1sc2ncnc(N(C)Cc3cccs3)c2c1C	13µM	n	n	n
C/C(=N\O)c1ccc(Cl)cc1Cl	n	n	n	n
Cc1ccc(S(=O)(=O)NC(=O)c2cc(C)n(-c3ccccc3)c2C)cc1	u	n	n	n
O=C(Oc1cccc(NC(=O)c2ccco2)c1)c1cccc(S(=O)(=O)N2CCCCC2)c1	n	n	n	n
CC(=O)c1cccc(-c2csc(N3CCC(C(N)=O)CC3)n2)c1	x	n	n	x
O=C1COc2ccccc2N1Cc1ccccc1Cl	22µM	n	n	n
CNC(=O)c1cccnc1Nc1cccc(C(F)(F)F)c1	17.8µM	n	n	n
O=C(CCCc1ccccc1)Nc1nccs1	11µM	n	n	n
CCCCC(=O)Nc1cccc(NC(=O)c2cccc([N+](=O)[O-])c2)c1	n	n	n	n
CCOC(=O)c1cc2c(C)n(-c3ccc(OCC)cc3)c(C)c2cc(C(=O)OCC)c1=O	n	x	n	n
Cc1cc(NC(=O)CSc2ccc(Cl)cc2)no1	n	n	n	n
SMILES	TDP43 rescue	FUS yeast rescue	Abeta yeast res	aSyn rescue
Cc1cc(NS(=O)(=O)c2ccc(CC(C)C)cc2)no1	18µM	n	n	n
O=S1(=O)c2ccccc2N(Cc2ccccc2Cl)c2ccccc21	6.3µM	n	n	x
Cc1ccc(C(=O)NC(=S)/C=C2\N(C)c3ccccc3C2(C)C)cc1	n	n	n	n
O=C(COc1ccc(Cl)cc1Cl)OCC(=O)c1ccc[nH]1	n	n	n	n
N/C(Cc1ccc(Cl)cc1Cl)=N\OC(=O)Cc1ccccc1	u	x	n	n
CCCCCCCNC(=O)C1(CC2CC(c3ccc(Cl)cc3)=NO2)CCN(C(=O)CCCCCBr)CC1 (configuration not stated)	n	32µM	n	n
Cc1nc(C)c(-c2csc(NCc3ccccc3)n2)s1	20µM	n	n	n
COc1ccccc1NC(=O)CSc1nnc(C2CCCCC2)o1	18µM	n	u	n
COc1ccc(OCCn2cc(C=O)c3ccccc32)cc1	10µM	n	n	n
O=C(CSc1cccc[n+]1[O-])c1ccccc1Br	35µM	n	u	u
CCCCCOc1ccc2oc(=O)c3c(c2c1)CCCN3C(=O)CN1CCCC(C(=O)OCC)C1 (configuration not stated)	n	n	n	n
C#CCNC(=O)C[C@@H]1C[C@@]2(C(=O)OCC)CCCC=C2N(CCCCCCCC)C1=O	13µM	10µM	n	u
O=C(COc1ccccc1)OCC(=O)c1ccc(O)cc1O	n	n	13µM	n
CN(Cc1ccc(Cl)cc1)C(=O)CCl	15.8µM	n	n	n
O=C(COc1ccc2c(c1)CCC2)N1CCN(c2cccc(C(F)(F)F)c2)CC1	u	n	n	u

High-throughput results as filed in PubChem.
